Peg3 promoter: Peg3 promoter activity inhibition | inhibition, % at 20 µM | 360,000 compounds, 1.7% hits | HeLa PEG-Prom luciferase reporter, luminescence, overnight;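 active means inhibition of at least 50% at 20 µM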
Mdm2 MdmX PPI: human Mdm2/MdmX binding inhibition; O15151+Q00987; SaOS-2 split-luciferase Mdm2/MdmX complementation, luminescence; inhibition, % at 8 µM; 330,000 compounds, 3% hits;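 active means inhibition of at least 50% at 8 µM in the primary screen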
Target sequence (O15151 whole entry, looked up): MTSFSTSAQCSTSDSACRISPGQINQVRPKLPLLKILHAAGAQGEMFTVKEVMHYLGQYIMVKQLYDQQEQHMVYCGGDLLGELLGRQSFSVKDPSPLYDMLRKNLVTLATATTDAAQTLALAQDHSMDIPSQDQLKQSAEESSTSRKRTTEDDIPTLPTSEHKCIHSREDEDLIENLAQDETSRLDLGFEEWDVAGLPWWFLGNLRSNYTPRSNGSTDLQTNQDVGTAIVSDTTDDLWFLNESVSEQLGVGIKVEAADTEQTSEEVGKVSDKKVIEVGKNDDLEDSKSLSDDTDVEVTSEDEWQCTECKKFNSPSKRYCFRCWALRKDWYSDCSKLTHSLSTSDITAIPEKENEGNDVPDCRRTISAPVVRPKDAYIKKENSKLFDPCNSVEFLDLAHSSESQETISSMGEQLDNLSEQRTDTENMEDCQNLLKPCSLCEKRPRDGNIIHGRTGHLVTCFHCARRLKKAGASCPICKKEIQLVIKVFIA
Target sequence (Q00987 whole entry, looked up): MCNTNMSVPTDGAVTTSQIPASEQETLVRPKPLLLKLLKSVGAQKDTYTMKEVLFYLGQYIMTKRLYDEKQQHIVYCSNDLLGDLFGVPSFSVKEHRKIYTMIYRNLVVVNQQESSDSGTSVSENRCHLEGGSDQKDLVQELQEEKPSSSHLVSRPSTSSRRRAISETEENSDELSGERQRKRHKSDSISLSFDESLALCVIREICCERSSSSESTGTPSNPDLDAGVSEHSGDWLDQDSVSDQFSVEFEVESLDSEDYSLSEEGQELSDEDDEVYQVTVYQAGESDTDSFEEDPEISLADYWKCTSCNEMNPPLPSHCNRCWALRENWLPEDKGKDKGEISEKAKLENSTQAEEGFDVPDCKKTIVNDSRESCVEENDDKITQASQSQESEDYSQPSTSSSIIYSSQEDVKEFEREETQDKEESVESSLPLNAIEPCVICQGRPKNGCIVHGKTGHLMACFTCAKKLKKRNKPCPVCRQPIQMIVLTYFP
CF NFkB block: cystic fibrosis NF-kB activation inhibition; inhibition, % at 5 µM; KKLEB NF-kB-GFP reporter, PAF-induced, GFP fluorescence overnight; 360,000 compounds, 0.86% hits;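 active means at least 50% inhibition at 5 µM, scaled per plate between neutral and stimulator controls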;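 further: PAF is a Pseudomonas aeruginosa culture filtrate used as stimulus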
KKLEB tox: reduces viability of KKLEB cystic fibrosis airway cells; activity change (cytotoxicity), % at 5 µM; AID 602141; KKLEB CF airway cells viability, ATPlite luminescence, overnight; hits give low values; cells stimulated with P. aeruginosa culture filtrate; 360,000 compounds, 0.36% hits;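 active means corrected activity change at or below -50% at 5 µM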
HIF-2a block: inhibitors of HIF-2a. 786-0 RCC cells HIF-2a reporter, luciferase luminescence, overnight. inhibition, % at 18.8 µM. 360,000 compounds, 0.72% hits. AID 624352;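 active means inhibition of the luminescence signal of 40% or more relative to plate controls, in a single-dose primary screen at 18.75 µM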
ABHD5 PLIN5 PPI: ABHD5-PLIN5 protein interaction inhibition; Q00G26+Q8WTS1; Split G. princeps luciferase complementation, luminescence, 4 h; inhibition, % at 4 µM; 360,000 compounds, 0.78% hits; AID 602281;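 active means inhibition above the mean inhibition across every tested compound plus 3 SD, cut at about 22% in these data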
Mdm2-MdmX conf: confirmation of human Mdm2/MdmX interaction inhibitors; shares compounds with Mdm2 MdmX PPI; 10,000 compounds, 55% hits; Mdm2-MdmX binding, luminescent assay; inhibition, % at 8 µM; in the data active means inhibition above about 40%
FLuc counter: counter-screen for Mdm2/MdmX inhibitors: full-length luciferase; shares compounds with Mdm2 MdmX PPI; SaOS-2 full-length luciferase counterscreen, luminescence; inhibition, % at 8 µM; 6,200 compounds, 77% hits; AID 504607;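 active means mean inhibition at 8 µM reaching about 37%, which flags the compound as non-specific, limit read from the data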;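 further: p53-null SaOS-2 cells with luciferase driven by a doxycycline-inducible promoter; compound on cells about two nights before reading with doxycycline added after day one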
Of the large screens only hits and unclear results are named; the others gave an inactive call (follow-up assays come after a bar, where shown). Sampled rows, rich in hits. Any-hit rate of the full collection: about 4.6%.

COC(=O)c1ccc(/C=C2/SC(=S)N(CCCC(=O)Nc3ccccn3)C2=O)cc1	Mdm2 MdmX PPI 75 | Mdm2-MdmX conf inactive
Cc1ccc(Sc2nc(C)c([N+](=O)[O-])c(C)c2C#N)cc1	none
CCCCc1cc(=O)oc2cc(C)cc(OCC(=O)Nc3ccccn3)c12	none
COc1ccc(N/N=C(/N=Nc2nc(C)cc(=O)[nH]2)c2ccccc2)cc1	Mdm2 MdmX PPI 54 | Mdm2-MdmX conf 77 | FLuc counter inactive
CCOc1ccc(C2C=C(c3ccc(C)cc3)Nc3nnnn32)cc1 (stereo not drawn)	Mdm2 MdmX PPI 50.1 | Mdm2-MdmX conf inactive
CCc1ccc2c(c1)C1(NN=C(c3cccc4ccccc34)S1)C(=O)N2 (stereo not drawn)	Peg3 promoter 51, Mdm2 MdmX PPI 78 | Mdm2-MdmX conf 75 | FLuc counter inactive
Cc1ccc(Cc2nnc3n(-c4ccccc4)nc(C(=O)c4ccccc4)n3c2=O)cc1	Mdm2 MdmX PPI 53 | Mdm2-MdmX conf 58 | FLuc counter 53
CCc1ccccc1N1C(=O)[C@@H]2Cc3ccccc3CN2C1=O	none
CCCCCCCCCCOC(=O)Cn1c(COc2ccccc2)[n+](C)c2ccccc21	Peg3 promoter 100, Mdm2 MdmX PPI 69, CF NFkB block 71, KKLEB tox -62 | Mdm2-MdmX conf 72 | FLuc counter inactive
CCOc1ccc(NS(=O)(=O)c2cc(C(=O)N3CCCC3)ccc2Cl)cc1	none
Cc1ccc(N(CC2CO2)S(=O)(=O)c2ccc([N+](=O)[O-])cc2)cc1 (stereo not drawn)	none
O=C(Nc1ccc2snnc2c1)Nc1cccc2ccccc12	Mdm2 MdmX PPI 67 | Mdm2-MdmX conf inactive
O=C(CCN1C(=O)/C(=C\c2ccccc2)SC1=S)N1CCCCC1	Peg3 promoter 94, Mdm2 MdmX PPI 57, HIF-2a block 45 | Mdm2-MdmX conf 72 | FLuc counter 61
COC(=O)c1c(-c2ccc(OC)cc2)oc2ccc(-c3ccc(OC)nc3)cc12	Mdm2 MdmX PPI 82 | Mdm2-MdmX conf 57 | FLuc counter 45
CCOc1ccc(NS(=O)(=O)c2cc(NC(=O)c3cccc(C)c3)ccc2Cl)cc1	Mdm2 MdmX PPI 51 | Mdm2-MdmX conf 46 | FLuc counter 79
CCc1cccc(C)c1NC(=S)NCCc1c(C)[nH]c2ccc(C)cc12	Peg3 promoter 51, Mdm2 MdmX PPI 64 | Mdm2-MdmX conf 54 | FLuc counter 41
O=C1C=C(Nc2ccccc2)c2ccccc2C1=O	Mdm2 MdmX PPI 53, CF NFkB block 72 | Mdm2-MdmX conf inactive
Cc1cccc(CCN2C(Nc3ccccc3)=NC[C@@H]2CC(C)C)c1	none
COc1ccc(C2c3ccc(O)cc3Oc3ncn(CCN4CCOCC4)c(=N)c32)cc1OC (stereo not drawn)	none
O=C(CSc1nnc2c3ccccc3c3ccccc3c2n1)Nc1ccccc1F	Mdm2 MdmX PPI 76 | Mdm2-MdmX conf inactive
Cc1ccsc1CNC(=O)C1(C)CCCN1CC(C)C (stereo not drawn)	none (no result: Mdm2 MdmX PPI)
Cc1nc2ccccc2c(=O)n1Nc1cccc(Cl)c1	none
CCC(=O)NC(=S)Nc1ccc(N2CCN(C(=O)c3ccc(Cl)cc3)CC2)cc1	none
COc1ccc(-c2c3c(nc4sc(C(=O)Nc5cc(C)on5)c(N)c24)CCC3)cc1	none
Cc1cc(N2CCOCC2)n2ncc(-c3ccc(Cl)cc3)c2n1	Mdm2 MdmX PPI 62 | Mdm2-MdmX conf 74 | FLuc counter 195
Cc1cc(C)cc(-n2nnnc2SCC(=O)Nc2nc(-c3ccc(F)cc3)cs2)c1	none
Oc1ccc(C[C@@H]2CNCCN2CCCCC2CCCCC2)cc1	Peg3 promoter 94, Mdm2 MdmX PPI 57 | Mdm2-MdmX conf inactive
Cc1nc(SCC(=O)Nc2ccc(CN3CCCC3)cc2)c2c(C)c(C)sc2n1	Peg3 promoter 84.6, Mdm2 MdmX PPI 84.0 | Mdm2-MdmX conf inactive | FLuc counter 64.0
COc1ccc2c(c1)O[C@H](c1ccc3c(c1)OCO3)[C@@H](OC(=O)N[C@H]1CCCc3ccccc31)C2=O	none (no result: Peg3 promoter, CF NFkB block, KKLEB tox, HIF-2a block, ABHD5 PLIN5 PPI)
O=c1oc2ccccc2cc1-c1csc(Nc2nc3ccc(F)cc3s2)n1	none (no result: Peg3 promoter, CF NFkB block, KKLEB tox, HIF-2a block, ABHD5 PLIN5 PPI)
Cc1cc(C)n(-c2nc(Nc3ccccc3C(F)(F)F)nc(-n3nc(C)cc3C)n2)n1	Peg3 promoter 86, Mdm2 MdmX PPI 69 | Mdm2-MdmX conf inactive
Cn1c(SCC(=O)NCc2ccc(F)cc2)nc2c([nH]c3ccccc32)c1=O	Mdm2 MdmX PPI 75 (no result: Peg3 promoter, CF NFkB block, KKLEB tox, HIF-2a block, ABHD5 PLIN5 PPI) | Mdm2-MdmX conf inactive
COc1ccc(C(=O)NNC(=S)NC(=O)c2cccs2)cc1	none
N#Cc1cccc(C(Br)S(=O)(=O)c2ccccc2)c1 (stereo not drawn)	none (no result: Mdm2 MdmX PPI)
CCSc1ncc(Cl)c(C(=O)Nc2ccccc2OC)n1	none
COC(=O)c1cc(-c2ccc(OC)c(OC)c2)c2c(=O)[nH]c(=O)n(C)c2n1	Mdm2 MdmX PPI 50 | Mdm2-MdmX conf inactive
COc1ccccc1Cc1c(-c2ccc(OC)c(OC)c2)nc2ccc(C)cn12	none (no result: Mdm2 MdmX PPI)
CC#CCN(Cc1ccco1)C(=O)c1ccc(OC2CCN(Cc3ccccn3)CC2)cc1	none
COc1cc(C(=O)O/N=C(\N)Cc2ccc([N+](=O)[O-])cc2)cc(OC)c1OC	Mdm2 MdmX PPI 85.1 | Mdm2-MdmX conf 69.5 | FLuc counter 70.5
COCCNC(=O)CN1CCN(S(=O)(=O)c2ccc3c(c2)CCCC3)CC1	none
O=C(Nc1ccc(Cl)c(C(F)(F)F)c1)C1Cc2c(-c3ccc4c(c3)OCO4)ccnc2O1 (stereo not drawn)	none (no result: Mdm2 MdmX PPI)
CC(C(=O)NC1CCCC1)n1c(-c2ccccn2)nc2ccccc21 (stereo not drawn)	none (no result: Peg3 promoter, Mdm2 MdmX PPI, CF NFkB block, KKLEB tox)
CCOC(=O)c1c(NC(=O)c2ccccc2N(C)S(=O)(=O)c2ccccc2)sc2c1CCCC2	Mdm2 MdmX PPI 55 | Mdm2-MdmX conf 60 | FLuc counter 66
CCOc1ccc(-c2cnc(NCc3cccc4ccccc34)n2CCOC)cc1	Mdm2 MdmX PPI 88 | Mdm2-MdmX conf inactive
CCOc1ccc(/C=C2\SC(=S)N(CCC(=O)N(CCO)c3ccccc3)C2=O)cc1	Mdm2 MdmX PPI 65, HIF-2a block 57 | Mdm2-MdmX conf inactive
O=C1C(c2ccccc2)=NCCN1C(c1ccc(F)cc1)c1nc2ccccc2[nH]1 (stereo not drawn)	none (no result: Mdm2 MdmX PPI)
COc1ccc(C)cc1NC(=O)CSc1ccc(-c2ccccn2)nn1	Mdm2 MdmX PPI 54 | Mdm2-MdmX conf 55 | FLuc counter 52

Bioassay records (PubChem BioAssay)
